Source: PubChem
NS1 function inh – inhibitors of influenza NS1 protein function | AID 2326 | Potency, µM (series often up to 46.1 µM) | 270,000 tested, 0.4% active; further: actives are rising curves; nearly all actives have a fitted effect of over 50% in size
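OD600 was taken as the measure of yeast growth restored by compound in an NS1-expressing S. cerevisiae strain. Cells had been washed out of glucose medium and diluted 1:100 into galactose -URA medium, pH 6.0.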
Pf growth 48h – inhibits P. falciparum growth in the first generation, 48 h | P. falciparum luciferase growth in erythrocytes, 48 h | Potency, µM (top dose mostly 28.7 µM), actives largely listed as inhibitors | 310,000 tested, 5.9% active; active means well fitted inhibition curve with a large enough effect; inconclusive means small, poorly fitted or top-dose-only effect, or another doubt; inactive means no such curve, though single readings can be large or run the other way
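A one-generation exposure of luciferase-tagged malaria parasites in RPMI 1640/Albumax erythrocyte culture, 37 C and 5% CO2. Inhibition is inferred from decreased luminescence after adding detection reagent.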
Pf growth 96h – P. falciparum growth inhibition at 96 hours | P. falciparum luciferase reporter growth, 96 h | Potency, µM (top dose mostly 28.7 µM), most hits filed as inhibitors | 320,000 tested, 6.9% active; active means well fitted inhibition curve with a large enough effect; inconclusive means small, poorly fitted or top-dose-only effect, or another doubt; inactive means no such curve, though single readings can be large or run the other way
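Infected RBCs, 2% Hct / 0.05% parasitemia final; luciferase-reporter P. falciparum; cpd 96 h, 37 C, 5% CO2; luciferase detection reagent; luminescence.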
SARS PLpro yeast – blocks SARS-CoV papain-like protease in a yeast assay; S. cerevisiae expressing SARS-CoV PLpro, growth rescue; 330,000 tested, 0.19% active; Potency, µM (titrated, usually from 32.9 µM), usual class: activators; further: nearly all actives have a fitted effect of over 55% in size
RE007 growth inh – less growth of the S. pombe RE007 Vpr strain; S. pombe RE007 Vpr strain, BacTiter-Glo ATP luminescence, 24 h; Potency, µM (highest dose often 92.2 µM), usual class: inhibitors; 360,000 tested, 0.21% active; AID 651644; active means well fitted falling curve with a large enough effect; inconclusive means small, poorly fitted or top-dose-only effect; inactive means no such curve, though single readings can be large or run the other way; further: nearly all actives have a fitted effect of over 50% in size
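Fission yeast RE007 carrying one integrated HIV-1 vpr copy, seeded at OD 0.01 in PMG+AL medium with 23 nL pinned compound. Grown 24 h at 30 degrees; viability read by BacTiter-Glo luminescence after 5 min.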
Numbers stand for hits; – = inactive; ? = inconclusive; · = no result given; [ ] = remark or other dose. Hits are enriched below; roughly 9.5% of the tested compounds scored in any of these assays. Unless noted, the call rests on the fitted dose curve.

SMILES	NS1 function inh	Pf growth 48h	Pf growth 96h	SARS PLpro yeast	RE007 growth inh
COc1ccc(-n2nc(C(=O)NCC(=O)N3CCN(c4ccccc4OC)CC3)c3ccccc3c2=O)cc1OC	–	1.65µM	?	–	–
CCC(C)(C)n1nnnc1C(c1cc2ccc(OC)cc2[nH]c1=O)N1CCc2ccccc21 (stereo unspecified)	?	5.22µM	–	–	–
CCC1(c2ccccc2)NC(=O)N(CC(=O)Nc2ccc(OC)nc2)C1=O (stereo unspecified)	–	–	–	–	–
CC(=O)Nc1ccc(-c2ccnc3c2CC(C(=O)NCCC(F)(F)F)O3)cc1 (stereo unspecified)	·	·	·	·	–[18.4 µM]
COc1ccc(-n2ccnc2CN2CCN(C3CCCC3)C(CCO)C2)cc1 (stereo unspecified)	–	–	–	–	–
NC(c1csc(Nc2ncccn2)n1)c1ccccc1Cl (stereo unspecified)	·	·	·	·	–[18.4 µM]
Cc1ccccc1CC(=O)Nc1sc(C(C)C)cc1C(=O)N1CCOCC1	–	?	–	–	–
O=C(Nc1cc(S(=O)(=O)N2CCCCC2)ccc1Cl)c1ccc(F)cc1	·	?	?	–	–
CC(C)CN(Cc1cc(=O)oc2cc3c(cc12)CCCC3)CC(C)C	–	1.3µM	?	–	–
Cc1ccc(-c2nc(SCC(=O)NCC3CCCO3)c(-c3ccccc3)[nH]2)cc1 (stereo unspecified)	–	–	?	–	–
CCCC[n+]1c(C)sc2ccc(C)cc21	–	–	4.65µM	–	–
O=C1NC(c2cc3ccccc3nc2Cl)Nc2ccccc21 (stereo unspecified)	–	2.94µM	1.85µM	–	–
COCCN(CC(=O)Nc1cccc(C)c1C)C(=O)c1cc(-c2cccs2)nn1-c1ccccc1	·	?	–	–	–
CCOC(=O)N1CCN(C(=O)CSc2nc3c(c(=O)n2-c2ccccc2OC)SCC3)CC1	–	?	1.3µM	–	–
CC(=O)O[C@H]1[C@H](O)[C@H](Oc2c(O)c(C)c3c4c2[C@@H](C)CC[C@@H]4[C@@H](C)C[C@H]3C=C(C)C)O[C@@H](C)[C@H]1O	·	·	·	–	?
COc1cccc(CN2CC(C(=O)N(C)CCCC3CCCC3)CCC2=O)c1 (stereo unspecified)	–	–	–	–	–
O=c1cc(C(Cl)(Cl)Cl)oc2c1ccc1ccccc12	–	0.13µM	0.26µM	–	–
COc1ccccc1C(=O)NC(=O)CSc1nnc(N)s1	·	–	–	–	–
CC(C)(C)NC(=O)C(c1ccc(O)cc1)N(C(=O)CCC(=O)Nc1nccs1)c1ccc(F)cc1 (stereo unspecified)	–	?	10.4µM	–	–
Cc1ccc(NC(=S)Nn2cnnc2)c(C)c1	–	–	–	–	·
Cc1cc(=O)oc2cc(OCCCC[n+]3ccccc3)ccc12	–	5.2µM	?	–	–
OCCNc1nc(Nc2ccc(O)cc2)nc2ccccc12	–	1.7µM	5.2µM	–	–
C[C@@H](CN1C2=NC[C@H](Cc3ccccc3)N2C[C@H]1Cc1ccc(O)cc1)NC(=O)CCC1CCCCC1	–	?	15µM	–	–
COCCN(CC(=O)Nc1cccc(C)c1C)C(=O)c1cc(S(=O)(=O)N2CCCC2)ccc1C	·	–	?	–	–
Cc1nc(N2CCN(Cc3ccc4c(c3)OCO4)CC2)c2cc(-c3ccccc3)sc2n1	·	11.7µM	?	–	–
SMILES	NS1 function inh	Pf growth 48h	Pf growth 96h	SARS PLpro yeast	RE007 growth inh
COc1ccc(CCNC(=O)c2ccc(CS(=O)(=O)c3ccc(Cl)cc3)o2)cc1OC	–	–	10µM	–	–
Nc1c(C(=O)CSc2n[nH]c(-c3ccccc3)n2)c(=O)[nH]c(=O)n1C1CC1	·	–	–	–	–
CCCNC(=S)Nc1cc2oc3ccccc3c2cc1OC	–	?	3.3µM	–	–
Cc1ccc(CNC(=O)C23CN(Cc4ccccc4)CC2C(c2ccc([N+](=O)[O-])cc2)=NO3)cc1 (stereo unspecified)	–	12µM	?	–	–
Cc1ccccc1-n1nc2c(c1NC(=O)CC(C)C)CS(=O)C2 (stereo unspecified)	–	–	–	–	–
C#CCOCCOCCOCCNc1nc(N2CCN(C(=O)Cn3cc(CCCN=C(N)N)nn3)CC2)nc(N2CCN(C(=O)[C@H](C(C)C)n3cc(CCO)nn3)CC2)n1	–	–	?	–	–
COc1ccc(C2CC(=O)C(C=NCCO)=C(O)C2)cc1 (stereo unspecified)	–	–	–	–	–
Cc1ccc(C(=O)O)cc1NC(=O)Nc1cccc2ccccc12	–	–	2.62µM	–	–
COc1ccc(C(=O)CSc2nnc(-c3cc4ccccc4cc3O)n2Cc2ccco2)cc1	–	2.33µM	–	–	–
c1ccc(CC2CCN(C(c3cccs3)c3nnnn3C3CCCC3)CC2)cc1 (stereo unspecified)	–	1.9µM	·	–	–
O=C(Nc1cccc(S(=O)(=O)N2CCOCC2)c1)c1ccc2c(=O)n3c(nc2c1)CCCCC3	–	–	?	–	–
CCOC(=O)C1C(=O)NC(C(=O)OCC)(C(=O)OCC)C1C(C)CC (stereo unspecified)	·	·	·	·	–
CC(=O)CC1OC(=O)C(Br)=C1NCc1ccccc1 (stereo unspecified)	–	–	7.4µM	–	?
Cc1ccc2c(c1)c(/C=C/c1cc[n+](C)cc1)c(C)n2C	–	0.93µM	0.47µM	–	·
O=C(CN1CCN(S(=O)(=O)c2ccccc2)CC1)Nc1ccc(Cl)c([N+](=O)[O-])c1	·	?	?	–	–
COc1ccccc1CNC(=O)COC(=O)c1cc2ccccc2o1	·	·	·	–	–
Cc1c(NC(=O)OCCNC(=O)COc2c(Cl)cccc2Cl)sc(=S)n1C	–	?	9.28µM	–	–
CCOC(=O)Nc1ccc2c(c1)N(C(=O)CCN(C)C)c1ccccc1CC2	–	–	–	–	–
Cc1cccc(OCC(=O)NCC(=O)N/N=C/c2c(C)[nH]c3ccccc23)c1	–	–	–	–	–
COc1ccc(/C=C2/CCC(CN3CCOCC3)C2=O)cc1 (stereo unspecified)	·	·	·	·	7.9µM
O=C(NCc1ccco1)c1ccc(CS(=O)Cc2ccc(Cl)cc2)o1 (stereo unspecified)	–	–	–	–	–
O=C1NC(=O)/C(=C/c2ccccc2Cl)N1	–	·	?	–	–
Cc1cc(C(=O)COc2ccccc2Cl)c(C)n1-c1ccc2c(c1)OCO2	–	?	8.3µM	–	–
CCOc1ccc(-n2c(-c3ccc(Cl)cc3)c[n+]3c2SCC3)cc1	·	13µM	0.046µM	–	–
CCOC(=O)c1c(C)[nH]c(C(=O)CN2C(=O)NC3(CCCC3)C2=O)c1C	–	–	–	–	–
O=C(NC(NC(=O)c1ccccc1)C(=O)c1ccccc1)c1ccccc1	–	–	2.3µM	–	–
COc1ccc(-c2cn[nH]c2-c2ccc(OCc3ccccc3)cc2O)cc1OC	–	8.3µM	–	–	–
